Records with an inconclusive call do not appear. The source made the active and inactive calls. Unless noted, calls follow the shape of the dose curve; as a rule, active = well fitted curve in the direction sought with a large enough effect; inconclusive = small, poorly fitted or top-dose-only effect, or another doubt; inactive = no such curve, though single readings can be large; an effect the other way counts as inactive or inconclusive.
Columns and labels:
[1] = Confirmation and Secondary Assay for Modulators of Hemoglobin Beta Chain Splicing at IVS2 654 locus (AID 910);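 also: HeLa cells stably carrying EGFP split by mutant beta-globin IVS2-654 intron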
In short: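 HeLa cells stably expressing EGFP interrupted by β-globin IVS2-654 intron, seeded overnight in Opti-MEM/2% FCS, then treated 2 days at 37 °C. Restored splicing read as total peak GFP intensity per well by laser scanning cytometry (488 nm excitation, 500–520 nm emission); 500 nM antisense PNA as control.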

[2] = Confirmation and Secondary Assay for Modulators of Hemoglobin Beta Chain Splicing at IVS2 705 locus (AID 930);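 also: HeLa cells stably expressing the EGFP-705 splicing reporter; GFP fluorescence per well restored by corrected splicing of the IVS2-705 intron in EGFP; series mostly up to about 46 µM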
In short: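 HeLa IVS2-705 EGFP reporter cells, 500/well, compound 2 d at 37C; correct splicing yields fluorescent EGFP. Control: 500 nM antisense PNA. Read-out: total peak GFP intensity.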

[3] = Cell Viability - LYMP2-001 (AID 921);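 also: cells exposed to compound for 24 h at 37 °C; nearly all actives have a fitted effect of over 70% in size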; also: potency is read from the fitted curve at half-maximal effect
In short: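 Steps: seed 2500 lymphoblastoid cells/well; 5 hr, 37 C; add compound; 24 hr, 37 C; CellTiter-Glo reagent, 30 min room temperature; read luminescence. Concentration-response modeled by Hill equation for AC50.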

[4] = MultiTox-Fluor Cytotoxicity Assay - LYMP1-001 - Dead Cells (AID 946); also: potency is read from the fitted curve at half-maximal effect
In short: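 In this qHTS, 15 uM tetraoctylammonium bromide defined 100% and DMSO defined basal activity. Lymphoblastoid cells (LYMP1-001, 2500 per well) received compound for 16 hr at 37 C before a fluorogenic dead-cell substrate readout at 485/520 nm.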

[5] = MultiTox-Fluor Cytotoxicity Assay - LYMP1-002 - Live Cells (AID 955);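 also: cells exposed to compound for 16 hours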; also: potency is read from the fitted curve at half-maximal effect
In short: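 Cells were seeded at 2500 per well and incubated 5 hr. Compounds were then added for 16 hr at 37 C, followed by MultiTox-Fluor reagent for 60 min at room temperature and fluorescence reading of viable-cell protease signal.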

[6] = MultiTox-Fluor Cytotoxicity Assay - LYMP1-002 - Dead Cells (AID 960); also: nearly all actives have a fitted effect of over 60% in size; also: potency is read from the fitted curve at half-maximal effect
In short: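 Cells were plated, rested 5 hr, then treated with compound dilution series for 16 hr at 37 C. After adding substrate reagent and 60 min at room temperature, dead-cell protease fluorescence gave concentration-response curves fitted by the Hill equation.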

[7] = MultiTox-Fluor Cytotoxicity Assay - LYMP1-003 - Dead Cells (AID 961);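 also: cells exposed to compound for 16 h at 37 °C; nearly all actives have a fitted effect of over 70% in size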; also: potency is read from the fitted curve at half-maximal effect
In short: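 Acute toxicity is scored as increased dead-cell protease activity in human lymphoblastoid LYMP1-003 cells after 16 h compound exposure in complete culture medium. Activity is normalized to DMSO basal and 15 uM tetraoctylammonium bromide as full response.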

[8] = MultiTox-Fluor Cytotoxicity Assay - LYMP1-003 - Live Cells (AID 962);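 also: cells exposed to compound for 16 hours at 37 °C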; also: potency is read from the fitted curve at half-maximal effect
In short: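 Acute cytotoxicity is scored as a drop in live-cell protease activity in human lymphoblastoid LYMP1-003 cells after 16 hr compound exposure at 37 C. AC50 values come from Hill-equation modelling of concentration-response data.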

[9] = Cell Viability - LYMP1-003 - Assay at 24 hr (AID 963); also: potency is read from the fitted curve at half-maximal effect
In short: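 Cytotoxicity is scored as a concentration-dependent fall in ATP-linked luciferase signal in human lymphoblastoid LYMP1-003 cells treated 24 hr at 37 C in complete culture medium.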

[10] = Cell Viability - LYMP1-003 - Assay at 40 hr (AID 964); also: nearly all actives have a fitted effect of over 60% in size; also: potency is read from the fitted curve at half-maximal effect
In short: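 Luminescent ATP signal (CellTiter-Glo) served as the viability read-out after 40 hr compound treatment of human lymphoblastoid LYMP1-003 cells at 37 C. Decreases in ATP were fitted with the Hill equation to give AC50.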

[11] = Cell Viability - LYMP2-003 (AID 965);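 also: cells exposed to compounds for 24 h before reading; nearly all actives have a fitted effect of over 50% in size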; also: potency is read from the fitted curve at half-maximal effect
In short: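 Seed 2500 lymphoblastoid cells/well; incubate 5 hr, 37 C; add compounds; incubate 24 hr, 37 C; add CellTiter-Glo, 30 min RT; read luminescence. AC50 from Hill fit.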

[12] = MultiTox-Fluor Cytotoxicity Assay - LYMP1-001 - Live Cells (AID 947); also: potency is read from the fitted curve at half-maximal effect
[13] = biological target: Muscarinic acetylcholine receptor M1 (Rattus norvegicus) (UniProt P08482); test: qHTS Assay for Antagonists of Acetylcholine Muscarinic M1 Receptor: Kinetic Measurement of Intracellular Calcium Response (AID 943);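 also: Fluo-4 calcium signal as peak divided by basal fluorescence over 4 min; series mostly up to about 35 µM; nearly all actives have a fitted effect of over 75% in size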
In short: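 Antagonism is measured as inhibition of the carbachol-evoked calcium rise in CHO cells transfected with rat M1. Cells are dye-loaded, exposed to compound for 10 min, then stimulated with 100 nM carbachol (EC80).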

[14] = biological target: Muscarinic acetylcholine receptor M1 (Rattus norvegicus) (UniProt P08482); test: qHTS Assay for Antagonists of Acetylcholine Muscarinic M1 Receptor: Measurement of IP-One Response (AID 944); also: nearly all actives have a fitted effect of over 75% in size
In short: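 Antagonist mode with rat M1 receptor transfected into CHO cells. Compound is added first for 10 min, carbachol at its EC80 follows for 30 min, and lysis reagents then allow TR-FRET detection of accumulated IP1.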

[15] = biological target: Pyruvate kinase (Leishmania mexicana) (UniProt Q27686); test: qHTS Validation Assay for Inhibitors of Leishmania Mexicana Pyruvate Kinase (AID 945)
In short: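 Eight-point qHTS titrations; enzyme 0.2 nM LmPYK (E451W mutant); substrates 0.5 mM PEP, 0.1 mM ADP; 7 mM MgCl2; 1 h room temperature; PKLight luminescence normalized to neutral control.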

[16] = biological target: Pyruvate kinase PKM (Homo sapiens) (UniProt P14618); test: qHTS Assay for Activators of Human Muscle Pyruvate Kinase (AID 954; active = well fitted curve in the direction sought with a large enough effect, not every such curve was filed as active)
In short: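 Screening used highly purified human pyruvate kinase M2 under submaximal activity, with PEP at its Km and ADP below Km. After an hour at room temperature, ATP was read by luciferase luminescence.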

Measured: Potency

Sequence of Pyruvate kinase PKM (Homo sapiens) (P14618 whole entry, looked up): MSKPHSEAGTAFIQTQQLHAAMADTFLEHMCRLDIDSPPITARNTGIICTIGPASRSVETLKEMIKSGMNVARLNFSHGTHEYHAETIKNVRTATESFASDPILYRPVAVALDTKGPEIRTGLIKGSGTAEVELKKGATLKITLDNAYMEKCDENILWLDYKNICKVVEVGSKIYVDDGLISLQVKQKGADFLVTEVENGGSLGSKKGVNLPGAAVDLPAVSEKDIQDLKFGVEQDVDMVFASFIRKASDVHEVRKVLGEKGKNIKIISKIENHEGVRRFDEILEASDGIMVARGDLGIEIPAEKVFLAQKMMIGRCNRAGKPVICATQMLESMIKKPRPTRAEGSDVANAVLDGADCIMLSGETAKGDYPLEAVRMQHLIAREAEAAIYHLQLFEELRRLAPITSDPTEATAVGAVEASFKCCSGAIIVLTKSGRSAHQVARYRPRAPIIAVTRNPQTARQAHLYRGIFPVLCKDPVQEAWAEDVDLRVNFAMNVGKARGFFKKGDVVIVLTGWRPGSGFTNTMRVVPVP
Sequence of Muscarinic acetylcholine receptor M1 (Rattus norvegicus) (P08482 whole entry, looked up): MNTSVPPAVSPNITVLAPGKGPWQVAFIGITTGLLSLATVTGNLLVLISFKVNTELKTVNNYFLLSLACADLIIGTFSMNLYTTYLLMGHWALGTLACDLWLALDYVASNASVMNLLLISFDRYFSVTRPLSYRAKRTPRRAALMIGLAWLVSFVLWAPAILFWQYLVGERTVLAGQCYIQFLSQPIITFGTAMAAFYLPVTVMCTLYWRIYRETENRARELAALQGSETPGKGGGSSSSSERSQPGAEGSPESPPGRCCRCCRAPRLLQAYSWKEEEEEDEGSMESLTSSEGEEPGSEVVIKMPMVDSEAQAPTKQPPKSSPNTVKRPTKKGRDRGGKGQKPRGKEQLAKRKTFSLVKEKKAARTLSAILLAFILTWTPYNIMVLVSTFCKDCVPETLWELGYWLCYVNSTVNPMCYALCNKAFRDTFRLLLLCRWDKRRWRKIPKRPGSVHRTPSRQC
Sequence of Pyruvate kinase (Leishmania mexicana) (Q27686 2-499 E452W): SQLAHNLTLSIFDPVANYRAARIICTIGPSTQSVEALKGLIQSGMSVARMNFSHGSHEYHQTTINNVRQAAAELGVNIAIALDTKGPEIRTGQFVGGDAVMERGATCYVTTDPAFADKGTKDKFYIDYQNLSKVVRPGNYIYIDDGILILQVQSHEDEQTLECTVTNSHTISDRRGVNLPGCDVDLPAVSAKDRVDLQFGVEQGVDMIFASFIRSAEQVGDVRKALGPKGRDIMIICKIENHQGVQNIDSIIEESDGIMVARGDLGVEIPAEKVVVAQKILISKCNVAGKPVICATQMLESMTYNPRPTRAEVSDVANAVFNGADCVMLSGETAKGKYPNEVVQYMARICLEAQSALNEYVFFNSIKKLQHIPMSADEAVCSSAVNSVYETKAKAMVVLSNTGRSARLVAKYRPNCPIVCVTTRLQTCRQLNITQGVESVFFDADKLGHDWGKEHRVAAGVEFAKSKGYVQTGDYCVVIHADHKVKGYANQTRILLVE

OCc1ccccc1O
inactive: [1] | [2]

Nc1ccc(C(=O)O)cc1
not listed: [12] | [13] | [14] | [15] | [16]
inactive: all other assays above

Oc1c(I)cc(I)c2cccnc12
inactive: [2]

CCCC(=O)Nc1ccc(OCC(O)CNC(C)C)c(C(C)=O)c1 (configuration not stated)
inactive: [2]

Cc1ccc(C(=O)C(C)CN2CCCCC2)cc1 (configuration not stated)
inactive: [2]

Oc1c(Cl)cc(Cl)cc1Sc1cc(Cl)cc(Cl)c1O
inactive: [2] | [4] | [12] | [5] | [6] | [7] | [8] | [9]
active: [3] 39.8 µM | [10] 39.8 µM

COc1cccc2c1C(=O)c1c(O)c3c(c(O)c1C2=O)C[C@@](O)(C(=O)CO)C[C@@H]3O[C@H]1C[C@H](N)[C@H](O)[C@H](C)O1
active: [3] 0.501 µM | [4] 2.51 µM | [12] 1.58 µM | [5] 5.01 µM | [6] 3.16 µM | [7] 6.31 µM | [8] 794 nM | [9] 1.26 µM | [10] 0.398 µM | [11] 0.501 µM

COc1cc(OC)cc(OC)c1
inactive: [2]

CCCCCCc1ccc(O)cc1O
inactive: [3] | [2] | [4] | [12] | [5] | [7] | [8] | [9] | [11]

CCC(=O)c1c(O)cc(O)cc1O
inactive: [1] | [2]

CN(C)/N=N/c1nc[nH]c1C(N)=O
not listed: [1] | [13] | [14] | [15] | [16]
inactive: all other assays above

CCN(CCCc1ccccc1)CCCc1ccccc1
inactive: [2]

CCN(CCCCOC(=O)c1ccc(OC)c(OC)c1)C(C)Cc1ccc(OC)cc1 (configuration not stated)
inactive: [2]

C=C(CC)C(=O)c1ccc(OCC(=O)O)c(Cl)c1Cl
active: [3] 50.1 µM | [6] 31.6 µM | [7] 50.1 µM | [11] 50.1 µM
inactive: [2] | [12] | [5] | [8] | [9]

C[N+]1(CCCCC[N+]2(C)CCCC2)CCCC1
inactive: [1] | [2] | [13] | [14] | [15] | [16]

O=C(O)CCCCC(=O)O
not listed: [1] | [2] | [13] | [14] | [15] | [16]
inactive: all other assays above

CC(C)NC[C@@H](O)COc1cccc2ccccc12
inactive: [1] | [2] | [14] | [16]

CC(=O)Oc1ccc(C(c2ccc(OC(C)=O)cc2)c2ccccn2)cc1
not listed: [1] | [13] | [14] | [15] | [16]
inactive: all other assays above

CNCCC=C1c2ccccc2CCc2ccccc21
inactive: [1] | [2] | [15] | [16]

CCOC(=O)n1ccn(C)c1=S
inactive: [2]

CC(O)C(=O)O (configuration not stated)
not listed: [1] | [2] | [13] | [14] | [15] | [16]
inactive: all other assays above

C=CCc1ccc(O)c(OC)c1
not listed: [1] | [13] | [14] | [15] | [16]
inactive: all other assays above
